Compounds without any hit were thinned out: in the full panel of roughly 79,000, 15% have a hit. Active and inactive are the calls of the source. Cut-off read from the data, not from the text of the source: active = growth inhibition above about 70%; inactive = the rest.

The test can be described thus: NCI Yeast Anticancer Drug Screen. Data for the mec2-1 strain (AID 157). Particulars: S. cerevisiae mec2-1 strain, at 5.0 µM (retest, dose inferred, filed as 0.5), stronger effect = higher value. An outline of the steps: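 Vehicle-treated cultures served as reference for growth inhibition of compound-exposed mec2-1 yeast.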
With `CCOC(=O)C1C(O)=C(P(=O)(C2=C(O)C(C(=O)OCC)C(c3ccc(OC(C)=O)cc3)C(C(=O)O)C2=O)N(CCCl)CCCl)C(=O)C(C(=O)O)C1c1ccc(OC(C)=O)cc1` (stereo not given), the growth inhibition is 1% (inactive). `c1ccc([As+](c2ccccc2)(c2ccccc2)c2cccc3ccccc23)cc1`: the growth inhibition was 90% (active). As to `CCCCCCCCc1ccc(OCCN(CCCl)CCCl)cc1`, the growth inhibition is -23% (inactive). As for `S=C=NCCc1ccccc1`, the growth inhibition is -13% (inactive). As to `COC1=C(Cl)C(=O)c2ccccc2C1=O`, the growth inhibition was 15% (inactive). To `CN(C)c1ccc(N=Nc2cccc(C(=O)[O-])c2)cc1.CN(C)c1ccc(N=Nc2cccc(C(=O)[O-])c2)cc1.NC1CCCCC1N.O=[N+]([O-])O.[Pt+4]` belongs 21% (inactive). Consider `CCOC(=O)c1ccc(N=Cc2ccc(N(CCCl)CCCl)cc2C)cc1`, for which the growth inhibition is 13% (inactive). As for `O=c1s[se]c2ccccc12`, the growth inhibition is 13% (inactive).

Take `CC1CCC2(OC1)OC1C(O)C3C4CCC5CC(OC6OC(CO)C(OC7OC(CO)C(O)C(OC8OCC(O)C(O)C8O)C7OC7OC(CO)C(O)C(OC8OC(CO)C(O)C(O)C8O)C7O)C(O)C6O)C(O)CC5(C)C4CCC3(C)C1C2C` (stereo not given): the growth inhibition is 97% (active). In the case of `CN(C)c1ccc(/C=C/c2cc3scc(-c4ccccc4)[n+]3c3ccccc23)cc1`, the growth inhibition is 4% (inactive). With `CSCCC([NH-])C(=O)O.CSCCC([NH-])C(=O)O.[Zn+2]` (stereo not given) the figure was 1% (inactive); with `O=C(O)CN1CCN(CC(=O)O)CC(=O)[O][Hg][O]C(=O)C1`, 100% (active); with `Cc1c2ccncc2c(CN(CCCl)CCCl)c2c3ccccc3n(C)c12`, 17% (inactive). On to `COc1ccc(P2(=S)Oc3ccc(C(c4ccccc4)(c4ccccc4)c4ccccc4)cc3O2)cc1` (stereo not given), for which the growth inhibition is 11% (inactive).

As for `Cc1cc[n+](C2=C(Nc3c(C)cccc3C)C(=O)c3ccccc3C2=O)cc1`, the growth inhibition is 5% (inactive). For `C(#C[PH+](c1ccccc1)c1ccccc1)c1ccccc1.C(#C[PH+](c1ccccc1)c1ccccc1)c1ccccc1.C(#C[PH+](c1ccccc1)c1ccccc1)c1ccccc1.[C-]#[O+].[C-]#[O+].[C-]#[O+].[Cr]`, the growth inhibition is 31% (inactive). Turning to `CC(=O)O.[RuH].c1ccc([PH+](c2ccccc2)c2ccccc2)cc1.c1ccc([PH+](c2ccccc2)c2ccccc2)cc1.c1ccc([PH+](c2ccccc2)c2ccccc2)cc1`, the growth inhibition was -15% (inactive).

Turning to `O=C(N/N=C/c1cc(Br)cc(Br)c1[O-])c1ccccc1O.O=C(N/N=C/c1cc(Br)cc(Br)c1[O-])c1ccccc1O.[Ni+2]`, the growth inhibition was 98% (active). With `O=C(C[n+]1ccccc1)C1CCc2ccccc2C1` (stereo not given), the growth inhibition was 0% (inactive). For the compound `CC(=O)[O-].CC(=O)[O-].O=C(N/N=C/c1cc(Cl)cc(Cl)c1[OH2+])c1ccncc1.[Zn+2]`, the growth inhibition is -1% (inactive). For `ClCCN(CCCl)CCN1c2ccc3ccccc3c2Sc2ccc3ccccc3c21`, the growth inhibition is 0% (inactive). For the compound `C=CCc1cc(Cl)ccc1OC(=O)N(C)C`, the growth inhibition was 5% (inactive).

For the compound `CC(=O)[O][Sn]([CH3])([CH3])[c]1ccccc1`, the growth inhibition was 3% (inactive). For the compound `NCCNCCNCCNCCN` (tested in a mixture with another compound), the growth inhibition is -35% (inactive). In the case of `CC(=O)[CH-]C(C)=O.CC(=O)[CH-]C(C)=O.[O-]c1ccccc1.[O-]c1ccccc1.[Ti+4]`, the growth inhibition is 20% (inactive).

For the compound `NC(=O)c1ccc(C(=O)Nc2ccc([As](=O)(O)O)cc2)cc1`, the growth inhibition is 6% (inactive).

Regarding `[C-]#[O+].[C-]#[O+].[CH3][Sn]([CH3])[c]1ccccc1.[Fe+5].[c-]1[c-][c-][cH-][c-]1`, the growth inhibition is 4% (inactive). To `CC(C)(C)S.[Hg]` belongs 99% (active). `O=C(O)C(O)(c1ccc(-c2ccccc2)cc1)c1ccc(-c2ccccc2)cc1`: the growth inhibition was 13% (inactive). As to `Cc1ccc2c(-c3ccccc3)c3ccccc3[s+]c2c1`, the growth inhibition is 2% (inactive). With `CCOC(=O)[C]1([Pb]([CH3])([CH3])[CH3])N=NC(C(=O)OC)=C1C(=O)OC` (stereo not given), the growth inhibition is -1% (inactive).

On to `CCCNC1=C(C)C(=O)C2=C(C1=O)[C@H](COC(N)=O)[C@]1(OC)[C@@H]3N[C@@H]3CN21`, for which the growth inhibition is 15% (inactive).

As to `CC(=O)c1ccc(-[n+]2c(C)cc(-c3ccccc3)cc2C)cc1`, the growth inhibition is -1% (inactive). Consider `CN1C(=O)C23CC4=CC=CC(O)C4N2C(=O)C1(CO)SS3` (stereo not given), for which the growth inhibition is 99% (active). On to `CCN1CCC(O)(c2ccc(O)cc2)C(C(=O)c2ccc(O)cc2)C1` (stereo not given), for which the growth inhibition was -9% (inactive). With `CCCCCCCC[As](C)(=O)O` the figure was -54% (inactive); with `CCCCCCC(=O)[O][Hg][c]1ccccc1`, 100% (active). For `CCC[CH2][Sn]1([CH2]CCC)[O]C(=O)CN=Cc2ccccc2[O]1`, the growth inhibition is 92% (active). To `C[C@]12CC[C@H](O)C[C@@H]1CC[C@@H]1[C@@H]2CC[C@]2(C)C(=O)/C(=C/O)C[C@@H]12` belongs -1% (inactive). To `CC(CCc1ccccc1)NC(C)C(O)c1ccc(O)cc1` (stereo not given) belongs 4% (inactive).

These data come from PubChem BioAssay (NCI).
